Only some compounds are listed: those with a hit (about 2.9% of all), similar ones and a draw of the others.
ABHD5-PLIN5 inh – ABHD5-PLIN5 interaction inhibitors, primary screen, cell lysate, split luciferase complementation, luminescence; Split G. princeps luciferase complementation, 4 h; inhibition, % at 4 µM; actives 0.78% (n = 360,000);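 active = inhibition above the mean inhibition across every tested compound plus 3 SD, cut at about 22% in these data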;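 note: 0% = DMSO only wells and the 100% control is not disclosed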
Cardio protect – cardioprotection against H2O2-induced cell death, primary screen, uHTS, H9c2 cells, ATPLite luminescence; protection from H2O2 cell death, % at 20 µM; actives 0.63% (n = 360,000); AID 588492, 2011; H9c2 cardiomyocytes, H2O2 injury protection, 2 h;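 active = compounds giving at least 50% protection of heart cells from peroxide-induced death in the single-dose screen, raw or plate-pattern-corrected value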;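 note: 0% = DMSO wells with peroxide and 100% = DMSO wells without peroxide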
Rtt109 HAT inh – inhibitors of C. albicans Rtt109/Vps75 HAT, primary screen, biochemical, ThioGlo CoA-SH fluorescence, plate reader; purified Rtt109/Vps75, 4 h; actives 0.16% (n = 330,000); inhibition, % at 34.9 µM; Histone acetyltransferase RTT109 (Candida albicans (strain SC5314 / ATCC MYA-2876)), …;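 active = inhibition of at least 50% in every replicate; inconclusive = best replicate reaches 50% inhibition but some replicates fall short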
Target sequence (Q5AAJ8 whole entry, looked up): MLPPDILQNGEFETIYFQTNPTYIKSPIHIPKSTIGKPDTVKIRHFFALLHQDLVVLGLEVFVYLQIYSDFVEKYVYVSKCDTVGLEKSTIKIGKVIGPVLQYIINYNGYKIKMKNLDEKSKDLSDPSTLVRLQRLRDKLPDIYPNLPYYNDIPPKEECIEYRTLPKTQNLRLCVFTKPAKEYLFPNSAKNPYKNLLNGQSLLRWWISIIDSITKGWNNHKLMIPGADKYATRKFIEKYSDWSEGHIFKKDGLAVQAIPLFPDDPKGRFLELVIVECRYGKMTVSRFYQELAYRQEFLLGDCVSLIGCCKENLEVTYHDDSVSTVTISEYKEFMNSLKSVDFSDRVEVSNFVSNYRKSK
Myeloid diff MLP – induction of myeloid progenitor differentiation, primary screen, cell-based, flow cytometry, MLPCN library; ER-HoxA9 myeloid progenitors, lysozyme-GFP differentiation; calls only at 10 µM; actives 1% (n = 360,000); AID 624256, 2012;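 active = normalized GFP-positive differentiation at or above the plate's own cutoff, the solvent-only control mean plus 3 SD; inconclusive = no clear call, values can overlap the other calls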;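 note: cells exposed to compound for four days before flow analysis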
DAGLB inh – DAGLB lipase inhibitors, primary screen, biochemical, fluorescence, HTS; Diacylglycerol lipase-beta (Homo sapiens), Q8NCG7; HEK293T DAGLB membrane lysate, EnzChek fluorogenic substrate; inhibition, % at 5.17 µM; actives 0.059% (n = 340,000); in the data active = inhibition above about 34%;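 note: 0% = enzyme with vehicle and 100% = wells lacking enzyme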
sPLA2-III inh – human group III sPLA2 inhibitors, primary screen, biochemical, QFRET, BODIPY PC-A2 liposome substrate. Group 3 secretory phospholipase A2 (Homo sapiens), Q9NZ20. QFRET BODIPY PC-A2 liposome hydrolysis, fluorescence. inhibition, % at 12.2 µM. actives 0.56% (n = 370,000);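 active = inhibition above mean plus 3 SD of compounds lying within the high and low control bounds, cut at about 19% in these data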;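 note: 0% = median of test compound wells and 100% = no enzyme DMSO wells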
Numbers without * were called inactive; i = inactive; ? = inconclusive; · = no result shown; + = active, no number.

SMILES	ABHD5-PLIN5 inh	Cardio protect	Rtt109 HAT inh	Myeloid diff MLP	DAGLB inh	sPLA2-III inh
O=C(Cn1[nH]c(=O)c2ccccc2c1=O)NCC1COc2ccccc2O1 (centres undefined)	2	57*	1	i	0	10
C/C(Cl)=C/Cn1c(N2CCCC2)nc2c1c(=O)n(C)c(=O)n2C	0	-2	-4	+	0	10
CCC(C)(C)n1nnnc1CN(Cc1ccc(Cl)cc1)Cc1ccco1	4	-12	8	i	-2	-6
O=C(N/N=C/c1c(O)n(-c2ccccc2Cl)c(=O)c2ccccc12)C1COc2ccccc2O1 (centres undefined)	-4	68*	-7	i	14	·
O=C(/C(=N/N=C/c1ccc(O)c(O)c1O)c1ccccc1)c1ccccc1	-27	58*	78*	i	14	13
COCC(=O)OCC(=O)Nc1cc(C)c(C)cc1[N+](=O)[O-]	5	-3	50*	i	-2	-5
CCOC(=O)c1c(C)[nH]c(O)c1C=Nc1ccc(C(F)(F)F)cc1	-12	16	-1	i	-3	-23
Cc1cccc(N2CCN(C(=O)c3cc4c(=O)n(C)c5ccccc5c4n3C)CC2)c1C	-4	4	11	+	-1	4
O=C(N/N=C\c1cc(Cl)ccc1O)c1ccc(S(=O)(=O)N2CCCCC2)cc1	-3	63*	2	?	1	0
O=C(CCN1CCCCC1)c1ccc2c(c1)OCCO2	14	3	·	i	-3	9
Cc1ccc(C)c(-n2cc(-c3ccc(Cl)cc3)nc2SCC(=O)NC2CCS(=O)(=O)C2)c1 (centres undefined)	0	-2	2	i	2	-9
CCCc1cc(C(=O)N(C)CC(=O)Nc2ccc(OCC)c(OCC)c2)sc1C	-2	4	30	i	-5	-2
COC(=O)CSc1ccc(S(=O)(=O)N2CCCCCC2)cc1[N+](=O)[O-]	-10	-11	1	i	-1	-17
CC(C)(C)OC(=O)N1CCC[C@H]1c1nnc(SCC(=O)Nc2ccc(Br)cc2)o1	5	60*	9	i	-2	-33
CC(NC(=O)c1ccccc1)c1nnc(SCC(=O)Nc2nnc(C3CC3)s2)n1C (centres undefined)	5	5	-6	i	-2	11
CC1(C)CC[C@]2(C(=O)O[C@@H]3OC(CO)[C@@H](O)[C@H](O)[C@H]3O)CC[C@]3(C)C(=CCC4[C@@]5(C)CC[C@H](O[C@@H]6OC(C(=O)O)[C@@H](O)[C@H](O)[C@H]6O)C(C)(C)C5CC[C@]43C)[C@@H]2C1 (some centres undefined)	4	-1	6	i	-1	-7
COc1ccc(-c2cc(NC=O)c3ncc(-c4cccc(C(=O)NCCN(C)C)c4)n3c2)c(OC)c1	13	-4	·	+	·	6
O=C(CCc1cn(Cc2ccc(F)cc2)c2ccccc12)N1CCOCC1	-2	-3	-6	i	-3	0
O=C1c2ccccc2NC(c2ccc([N+](=O)[O-])cc2)N1O (centres undefined)	-1	62*	7	i	5	-6
COC(=O)C1OC(OC2CC[C@]3(C)C(CC[C@@]4(C)[C@@H]3CC=C3[C@@H]5CC(C)(C)CC[C@]5(C(=O)OC5OC(CO)C(O)C(O)C5O)CC[C@]34C)C2(C)C)C(O)C(O)C1O[C@H]1OCC(O)C(O)C1O (some centres undefined)	33*	-1	-4	i	-1	·
N=c1c(-c2nc3ccccc3[nH]2)cc(C(=O)c2ccco2)nn1-c1ccccc1	4	-2	10	i	6	25*
O=C(Cn1ccc2ccccc2c1=O)NCC1COc2ccccc2O1 (centres undefined)	1	2	0	i	-2	8
CCCc1nc(SCC(=O)N2CCN(c3ccccc3)CC2)c2c(=O)n(C)c(=O)n(C)c2n1	4	24	2	+	-1	-1
CC(C)(C)C(c1nc2ccccc2[nH]1)n1c(-c2cccc(S(C)(=O)=O)c2)nc2ccccc21 (centres undefined)	8	·	·	i	·	4
COc1ccc(-c2csc(NC(=S)NC(=O)c3ccco3)n2)cc1	-3	-4	-1	i	0	2
SMILES	ABHD5-PLIN5 inh	Cardio protect	Rtt109 HAT inh	Myeloid diff MLP	DAGLB inh	sPLA2-III inh
COc1ccc2cc(C#N)c(NC(C)C)nc2c1	-3	2	-7	i	-2	-3
Cn1c(C(=O)NCCCN2CCOCC2)cc2c(=O)n(C)c3ccccc3c21	3	13	23	i	2	3
COC(=O)c1cn(NC(=O)c2ccc(OC)c([N+](=O)[O-])c2)c(=O)c2ccccc12	-6	3	10	i	2	-6
CN(c1ccccc1)S(=O)(=O)c1cccc(C(=O)Nc2ccc(N3CCOCC3)cc2)c1	-4	-6	-2	i	6	-8
COC(=O)c1[nH]nc(-c2ccccc2)c1-c1ccccc1	5	-1	54*	i	-1	-6
CC(C)(C)Nc1nc2nonc2nc1NC(C)(C)C	1	-15	-6	+	-1	12
O=C(Nc1ccc(Cl)c(Cl)c1)N1CCCCCC1	-2	-4	1	i	-3	8
N#C/C(=C\c1ccco1)C(=O)NCc1ccccc1	2	1	·	i	2	·
Cc1c(/C=N/NC(=O)c2ccc(O)cc2)c2ccccn2c1C(=O)c1ccc(F)cc1	-9	54*	0	i	7	-8
CCCCNC(=O)C(C)N(CCN(C)C)C(=O)CCCN1C(=O)NC(c2ccc([N+](=O)[O-])cc2)C(C(=O)OCc2ccccc2)=C1C (centres undefined)	14	-18	4	+	2	·
O=C(/C=C/c1ccc(Cl)c([N+](=O)[O-])c1)Nc1cccnc1	3	50*	-2	i	-1	2
O=C(CN1C(=O)NC2(CCCCCC2)C1=O)NC1CCCCCCC1	-6	-1	-5	i	0	1
CCCCOc1ccc(OCCNC(=O)C2CCCN2C(=O)Nc2ccccc2)cc1 (centres undefined)	4	-3	1	i	-2	4
Cc1cccc(N2CCC(N3CCN(C4CCCCC4)C(CCO)C3)CC2)c1C (centres undefined)	-4	0	1	i	0	3
O=C(NCc1ccc(OC(F)(F)F)cc1)c1cccc2c1C(=O)c1ccc(N3CCC(Cc4ccccc4)CC3)cc1S2(=O)=O	0	-3	-17	+	0	-3
Cc1cccc(NC(=O)CCC(=O)N/N=C/c2cc([N+](=O)[O-])ccc2O)c1	-2	58*	3	i	8	-10
